# A selection: hits, their analogues and other compounds. The true share with any hit is near 0.87%.
# BLM helicase inh – inhibitors of human Bloom syndrome helicase BLM. Potency, µM (series often up to 56.1 µM), inactives show top-dose activity change, negative = inhibition, hits mostly inhibitors. P54132. recombinant BLM DNA unwinding, fluorescence dequenching. 350,000 tested, 0.2% active. AID 2528;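 further: plate controls were vehicle for no effect and no enzyme for full effect; nearly all actives have a fitted effect of over 35% in size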
# RECQ1 inh – inhibitors of human RECQ1 DNA helicase. P46063. RECQ1 DNA unwinding, red fluorescence kinetic read. Potency, µM (highest dose often 57.3 µM), for inactives: top-dose activity, negative = inhibition, hits mostly inhibitors. 240,000 tested, 0.54% active. AID 2549;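 further: plate controls were vehicle for no effect and no enzyme for full effect; nearly all actives have a fitted effect of over 30% in size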
#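 RECQ1T1 50 nM; forked duplex (20 bp + 30-nt ss tails) 200 nM, ATP 2 mM final; pH 8.0, 2 mM MgCl2, 2.5 ug/ml poly(dI-dC); 15 min compound preincubation; discontinuous kinetic read over 2 h at RT.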
# APEX1 inh – blocks human APE1 abasic DNA cleavage | recombinant APE1, TAMRA/BHQ-2 abasic DNA cleavage fluorescence | AID 2517 | 350,000 tested, 0.35% active | P27695 | Potency, µM (doses to about 65.8 µM), without a hit: at the top dose activity change, negative = inhibition, actives largely listed as inhibitors;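 further: plate controls were vehicle for no effect and reference inhibitor for full effect; nearly all actives have a fitted effect of over 55% in size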
#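 0.75 nM APE1 + cpd, 15 min RT; start w/ 50 nM TAMRA/BHQ-2 THF-abasic dsDNA; kinetic fluor 525/598 nm ×3 reads @60 s; Δ(read3−read1); normalized to DMSO and NSC13755 control wells.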
# TDP1 inh – inhibitors of human tyrosyl-DNA phosphodiesterase TDP1 | 350,000 tested, 0.28% active | AID 485290 | Q9NUW8 | Potency, µM (top dose mostly 130 µM), inactives show top-dose activity change, negative = inhibition, usual class: inhibitors | recombinant TDP1, AlphaScreen DNA substrate cleavage; further: nearly all actives have a fitted effect of over 40% in size
#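 Tdp1 1 nM final; 15 min RT w/ cpd; substrate 15 nM, 5 min; beads 10 ug/ml, 10 min; AlphaScreen read. Neg ctrl: no enzyme.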
# GCN5L2 inh – blocks human GCN5L2 histone acetyltransferase. Q92830. GCN5L2 HAT assay, ThioGlo1 CoA-SH fluorescence. Potency, µM (doses to about 58.9 µM), inactives show top-dose activity change, negative = inhibition, most hits filed as inhibitors. 390,000 tested, 0.21% active. AID 504327
#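 Titration-based screen in which CoA formation is detected via maleimide probe ThioGlo1 (50uM) turning fluorescent on thiol reaction; substrates H3(1-25) 75uM and acetyl-CoA 70uM, GCN5L2 20nM, 20 min incubation at room temperature.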
# * hit, by the source's call; i = inactive; ? = inconclusive; nt = no result given; ! = a repeat was not active; [ ] = dose if it differs, or a comment. The call rests on the fitted dose curve; in most records, active means well fitted curve in the direction sought with a large enough effect; inconclusive means small, poorly fitted or top-dose-only effect, or another doubt; inactive means no such curve, though single readings can be large; an effect the other way counts as inactive or inconclusive. Unless noted, on the % scale 0 is the no-effect control and ±100 the full control effect; potency means the concentration at half of the fitted maximal effect.
SMILES,BLM helicase inh,RECQ1 inh,APEX1 inh,TDP1 inh,GCN5L2 inh
Cc1cc2c(s1)c1cnn(Cc3ccc(F)cc3)c(=O)c1n2C,nt,nt,nt,50µM*,nt
COc1ccc(OC)c(S(=O)(=O)Nc2cc3c(cc2C)n(C)c(=O)c(=O)n3C)c1,4%,nt,nt,7%,-20%
O=C(N/N=C/c1cn(-c2ccccc2)nc1-c1ccc(F)cc1)c1ccc2c(c1)OCO2,-5%,-8%,2%,5%,-6%
CSc1ncc(CN2CCN(C3CCN(C(C)C)CC3)C(CCO)C2)cn1 (configuration not stated),-3%,-7%,0%,3%,-24%
CN1C(=O)/C(=C/c2ccc(OCc3ccc(F)cc3)cc2)N(C)C1=S,-3%,nt,9%,0%,-1%
O=C(CCC1N=C2c3ccccc3N=C(SCC(=O)Nc3ccccc3F)N2C1=O)NCc1ccco1 (configuration not stated),1%,nt,nt,2%,-7%
O=C(O)CCCCCN1C(=O)/C(=C\c2ccc(-c3ccc(Cl)cc3)o2)SC1=S,-3%,1%,1%,40µM*,-8%
CCN(CC)c1ccc(/C=C/C(=O)C2C(=O)C=C(C)OC2=O)cc1 (configuration not stated),?,16µM*,?,7%,-8%
O=C1c2ccccc2C(=O)N1c1ccncc1,nt,nt,nt,5%,nt
CC(=O)c1cccc(NC(=O)C2C(c3ccccc3)C2(Cl)Cl)c1 (configuration not stated),-12%,-5%,-3%,-3%,-5%
Cc1nnc(CN(C)c2ncnc3ccc(-c4ccc5c(c4)OCO5)cc23)o1,nt,nt,nt,-2%,nt
COc1ccccc1-c1coc2cc(O)ccc2c1=O,-1%,i,0%,12%[56.1 µM],25µM*
CCOC(=O)c1sc2ccc(S(=O)(=O)N3CC(C)CC(C)C3)cc2c1N (configuration not stated),-4%,-1%,-3%,-3%,0%
Cc1cccc(C2=NN(c3ccccc3)[C@@H](C(=O)N3CCOC3=O)[C@@H]2c2ccc(F)cc2)c1,-13%[75.6 µM],i,18%,-5%[56.1 µM],32µM*
Cc1ccc(S(=O)(=O)N2CCCCC2)cc1C(=O)Nc1ncn[nH]1,-9%,-19%,?,50µM*,-10%
C[C@@H]1/C=C\CC(=O)OC[C@H](C)C(=O)N2CCC[C@@H]2C(=O)OC1,0%[12.4 µM],21%[11.5 µM],?,7%[21 µM],nt
CC1CCN(S(=O)(=O)c2ccc3c(c2)CCC(=O)N3CC(=O)Nc2cccc(C#N)c2)CC1,-11%,nt,4.7µM*,?,20%
CC1(C)Cc2c(sc3ncn4c(=S)[nH]nc4c23)CO1,0%,-1%,5%,11%,22µM*
CC(C)OCCCNC(=O)c1cc(S(=O)(=O)N2CCc3ccccc32)cn1C,2%,nt,16%,nt,0.79µM*
Cc1noc(C)c1-c1cc(NC2CC2)ncn1,-10%,-3%,5%,40µM*,-27%
CC1=C(/C=C/C(C)=C\C=C\C(C)=C\C=C\C=C(C)\C=C\C=C(C)\C=C\C2=C(C)C[C@@H](O)CC2(C)C)C(C)(C)C[C@H](O)C1,-11%,nt,nt,nt,-12%
CCC(C)/C=C/C1=CC2=C(Cl)C(=O)C3(C)OC(=O)C(C(=O)C(C)C(C)O)C3C2=CO1 (configuration not stated),-12%,-19%,10µM*,?,0%
Clc1cc(Cl)c(OCC#CI)cc1Cl,2%,nt,nt,nt,14µM*
O=C(O)c1cccc(-c2nc(-c3ccccc3C(F)(F)F)no2)c1,nt,nt,7%,nt,nt
NC(=O)CN1C(=O)NC(c2ccccc2)(c2ccccc2)C1=O,-3%,nt,-12%,45µM*,-3%
SMILES,BLM helicase inh,RECQ1 inh,APEX1 inh,TDP1 inh,GCN5L2 inh
COc1cccc(C2(O)CC(C(F)(F)F)=NN2C(=O)c2ccccn2)c1 (configuration not stated),-6%,-14%,1%,3%,25µM*
COC(=O)c1cccc(C(=O)Nc2ccc(F)cc2)n1,-1%,1%,-1%,2%,16µM*
COc1ccc(OC)c(N=c2ssnc2Cl)c1,-1%,-6%,-4%,6%,28µM*
Cc1cc2c(s1)c(/C=N/O)c(C(=O)NCc1ccccc1F)n2C,nt,nt,nt,0%,nt
Cc1cccc(NC(=O)C(=O)NCC(c2cccnc2)N2CCc3ccccc32)c1C (configuration not stated),-3%,nt,nt,-1%,2%
Cc1ccc(S(=O)(=O)c2nc(S(C)(=O)=O)sc2N(C)Cc2ccccc2)cc1,-6%,nt,nt,10%,-14%
O=S1(=O)N=C(Oc2cccc(C(F)(F)F)c2)c2ccccc21,nt,nt,nt,2%,nt
CCCCc1cc(=O)oc2c(CN3CCCC3)c(O)ccc12,-5%,-12%,12%,6%,?
COc1ccc(OC)c2c(=S)c3ccccc3[nH]c12,-3%,-3%,?,nt,14µM*
Cc1cc(C)nc(/N=c2/ssnc2Cl)c1,-2%,-2%,2%,6%,-6%
O=c1c(O)c(-c2ccc(O)c(O)c2)oc2c(OC[C@@H]3O[C@@H](O)[C@@H](O)[C@H](O)[C@H]3O)c(O)cc(O)c12,1%,-12%,2.5µM*,nt,nt
Cc1ccc(NC(=O)C(c2ccc(Cl)cc2)N2CCOCC2)cc1 (configuration not stated),-6%,-3%,7%,5%,-10%
CCNc1nc(NCC)n2c(SCC(=O)Nc3ccc(F)cc3)nnc2n1,nt,nt,12µM*,6%[0.505 µM],-5%
CCOC(=O)c1nn(-c2ccccc2)c(=O)cc1OCC(=O)Nc1cccc(OC)c1,nt,nt,16%,-7%,4%
O=C(O)c1ccccc1NC(=S)NC(=O)c1sc2ccccc2c1Cl,1%,0%,1%,3%,-15%
c1nc(NC2CCCCCC2)c2[nH]cnc2n1,4%,-2%,141µM*,5%,4%
c1ccc(CNCc2nnc(-c3cc4ccccc4[nH]3)o2)cc1,nt,nt,nt,0%,nt
O=C(NCc1ccco1)c1ccc(S(=O)(=O)N2CCCCC2)cc1,-1%,-6%,6%,0%,-1%
COC(=O)c1cnn(-c2ccc(C(=O)Nc3ccc(C(C)=O)cc3)cc2)c1N,-1%,nt,19%,35µM*,-2%
Cc1cnc(CNc2ncncc2-c2ccccc2CN(C)C)cn1,3%,i,-3%,28µM*,-17%
COc1cc(-c2coc3cc(OC)c(OC)c(OC)c3c2=O)cc(OC)c1OC,4%,-3%,-1%,11%[56.1 µM],15%
COc1ccc(OC2C=CC(c3ccccc3)OC2CO)c(C(C)(C)C)c1 (configuration not stated),-6%[12.4 µM],-11%[11.5 µM],-5%[12.4 µM],5%[21 µM],nt
COc1cccc(-c2nc3c(c(C)nn3-c3ccccc3)c3cc(OC)c(OC)cc23)c1,-7%,nt,nt,-9%[12.3 µM],2%

# Screens (PubChem BioAssay)
